# In the library only some 6.6% were active in any assay of this set; here they are far more common.
# Mdm2 MdmX PPI – inhibitors of human Mdm2/MdmX interaction | O15151+Q00987 | SaOS-2 split-luciferase Mdm2/MdmX complementation, luminescence | inhibition, % at 8 µM | actives 3% (n = 330,000) | AID 485346;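 active = inhibition of at least 50% at 8 µM in the primary screen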
# Beta apoptosis – blocks beta cell apoptosis; INS-1E cytokine-induced death, ATP luminescence, 48 h; percent of positive-control rescue, neutral wells zero; protection from apoptosis, % (concentration not given with the values); actives 0.8% (n = 300,000); AID 435005;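 active = Every replicate reaches about 75%, or at least half do and their mean reaches it too, limit read from the data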;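 note: 0% = cytokine-treated negative control wells and 100% = positive control rescue; higher means more ATP so stronger rescue from cytokine killing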
# CSC inhib – cancer stem cell inhibition; cancer stem cell-like cells viability, luminescence; inhibition, % at 7.5 µM; actives 1.1% (n = 300,000); AID 2717; in the data active = inhibition above about 75%; tested in HMLE shEcad cells
# NR3A LBD binder – NR3A (human) ligand-binding domain modulation; NR3A LBD differential scanning fluorimetry, Tm shift; 0% = protein alone, 100% = glycine-bound protein; Tm shift relative to glycine control, % at 25 µM; actives 2.5% (n = 340,000); AID 1259313;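 active = melting temperature shift of at least 10% of the positive control shift, at one fixed dose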
# MPTP inh – inhibitors of mitochondrial permeability transition pore; isolated mouse mitochondria, Ca2+ swelling absorbance, 30 min; AID 602449; actives 1.4% (n = 360,000); inhibition, % at 10 µM;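 active = inhibition of 50% or more, scaled per plate between neutral and stimulator controls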;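 note: 0% = DMSO wells given calcium and 100% = 1 mM EGTA wells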
# Gli-Sufu block – Gli-Sufu pathway antagonism | Sufu-KO-LIGHT fibroblasts, Gli luciferase reporter luminescence | inhibition, % at 5 µM | actives 0.74% (n = 340,000);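 active = inhibition above about 55%, limit read from the data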;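 note: 0% = DMSO-treated cells and 100% = wells with medium but no cells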
# * = called active by the depositor; nt = no result shown.
SMILES,Mdm2 MdmX PPI,Beta apoptosis,CSC inhib,NR3A LBD binder,MPTP inh,Gli-Sufu block
O=[N+]([O-])c1cccnc1N1CCC(c2cc(-c3cccc(C(F)(F)F)c3)n[nH]2)CC1,46,30,123*,6,1,7
CCOC(=O)c1c(NC(=O)COC(=O)c2ccc(C)s2)sc2c1CC(C)(C)NC2(C)C,30,-10,4,-2,-1,1
COc1ccc(-c2ccoc2)cc1[C@H]1[C@H]2C=CC[C@@H](C)[C@@H]2C(=O)N1Cc1ccccc1,36,0,65,14*,0,6
COCCNC(=O)c1ccc(N2CC3CC(C2)c2cccc(=O)n2C3)c(NC(=O)c2c(F)cccc2F)c1 (stereo unspecified),11,2,3,7,2,-1
Brc1ccc(-c2noc(C3CCCCC3)n2)cc1,-15,50,2,14*,0,-31
O=C(NCCc1ccco1)C(=O)NCC1CCCN1S(=O)(=O)c1ccccc1 (stereo unspecified),31,8,nt,-2,1,-9
O=C(c1ccc(OC2CCN(Cc3ccccc3C(F)(F)F)CC2)cc1)N1CCCCC1,39,nt,0,19*,0,40
CC1=C(C(=O)N2CCCCCC2)CC(CC(=O)NCCc2ccccn2)C(=O)N1CCCN1CCCC1=O (stereo unspecified),nt,nt,nt,nt,1,nt
CCC(=O)OCC(=O)[C@@]1(OC(=O)CC)[C@@H](C)C[C@H]2[C@@H]3CCC4=CC(=O)C=C[C@]4(C)[C@@]3(Cl)[C@@H](O)C[C@@]21C,2,3,7,-10,0,8
O=C(Nc1nc2c(ccc3ccccc32)s1)c1ccco1,-96,2,13,16*,2,0
COc1ccc(NC(=O)c2ccc(N3C(=O)C4CC=C(Cl)CC4C3=O)cc2)cc1 (stereo unspecified),-7,-3,-18,18*,0,-49
O=C(O)/C=C/C(=O)Nc1ccc(S(=O)(=O)Nc2nccs2)cc1,13,-2,-12,1,-2,-34
COc1cc(CN2CC(=O)N(c3ccccc3Cl)C2=S)cc(OC)c1OC,27,1,-10,-3,1,62*
COc1ccc(CC2(CO)CCN(Cc3nc(C(C)C)cs3)CC2)cc1,12,4,-5,-2,-1,9
CCC(C)c1ccc(NC(=S)NC(C)C2CCCO2)cc1 (stereo unspecified),10,1,6,-4,0,2
Cc1cc(NS(=O)(=O)c2ccc(NC(=O)Nc3cccc(C(F)(F)F)c3)cc2)no1,-3,1,-4,22*,-1,-11
CC(=O)NC1(C(=O)O)CCCC1,-5,-5,-11,0,0,-6
Cc1ccc2nc(NC(=O)c3ccc(NS(=O)(=O)c4cccs4)cc3)sc2c1,-56,-5,104*,33*,0,-21
CCCC(=O)Nc1nc2ccc(OCC)cc2s1,-89,1,12,4,-1,-88
C=C(CN(C)C)C(=O)c1cc(C)ccc1C,nt,nt,nt,11*,-2,11
COc1ccc(-n2cc(CNCCc3nc(C)cc(C)n3)c(-c3ccccc3Cl)n2)cc1,24,-3,3,-4,3,30
CC(Sc1nc2ccccc2s1)C(=O)N(C)Cc1ccccc1 (stereo unspecified),14,0,-1,-3,0,14
CCC(=O)Nc1c(C)cc(C)cc1Cl,0,6,nt,3,1,6
Cc1cc([N+](=O)[O-])ccc1P(=O)(O)c1ccc([N+](=O)[O-])cc1C,nt,nt,nt,15*,4,-1
O=C(N/N=C/c1cccc([N+](=O)[O-])c1)c1ccc(COc2ccccc2-c2ccccc2)cc1,-6,2,-1,16*,9,-13
SMILES,Mdm2 MdmX PPI,Beta apoptosis,CSC inhib,NR3A LBD binder,MPTP inh,Gli-Sufu block
S=C(NCc1ccccc1)N1CCN(Cc2ccc3c(c2)OCO3)CC1,-26,-9,14,-1,-6,5
Cc1ccccc1-c1noc(C(C)NC(=O)c2ccco2)n1 (stereo unspecified),-30,5,3,-1,0,-9
COc1ccc(CCNC2CC(=O)N(C3CCCCC3)C2=O)cc1OC (stereo unspecified),3,0,1,-4,0,-9
O=C(N/N=C/c1ccc(O)cc1)NC12CC3CC(CC(C3)C1)C2,-18,7,-4,10*,0,-8
COc1ccccc1-c1cccc([C@@H]2C[C@H]3[C@H](CON3C)CN2C(C)=O)c1,nt,nt,nt,-1,0,-4
COc1ccccc1N1CCN(C2CCCN(C(=O)CCc3cnn(C)c3)C2)CC1 (stereo unspecified),0,2,-5,-2,-1,4
COC(=O)c1c(-c2ccc(OC)cc2)sc2cc3c(cc12)OCO3,-186,-2,26,1,2,-83
Cc1cccc(NC(=O)[C@H](NC(=O)[C@@H]2Cc3ccccc3CN2)c2ccccc2)c1,-24,-7,7,-3,0,nt
CC(=O)c1ccc(N2CCN(S(=O)(=O)c3ccc4c(c3)CC(C)N4C(C)=O)CC2)cc1 (stereo unspecified),15,91*,4,0,11,57*
COc1ccc(CCNCc2ccc(-c3ccccc3)cc2)cc1OC,nt,nt,nt,0,12,0
O=C1C=C(Nc2ccc(O)cc2)C(=O)c2ccccc21,-25,100*,105*,-4,8,-1
Cc1ccsc1/C=N\NC(=O)c1n[nH]c2c1CCC2,3,20,130*,-2,2,-14
CCCCNC(=O)c1c(O)c2cccc3c2n(c1=O)CCC3,8,0,6,2,3,24
O=C(CC1SC(=Nc2ccccc2)N(Cc2ccccn2)C1=O)Nc1ccc(Br)cc1 (stereo unspecified),-3,nt,nt,12*,4,-8
N/C(=N\OC(=O)c1cccc(Br)c1)c1ccccc1,-51,2,6,10*,0,-9
COc1cc(NC(=S)NC(C)=O)ccc1NC(=O)C(C)C,8,0,0,11*,-1,-13
CN(CC1CCCO1)S(=O)(=O)c1ccc(C(=O)Nc2nccs2)cc1 (stereo unspecified),4,-10,22,0,0,-9
O=c1c(O)c(-c2ccc(O)cc2)oc2cc(O)cc(O)c12,23,nt,-13,13*,0,6
Cc1c(Br)c(C(F)(F)F)nn1CC(=O)NCCCn1ccnc1,0,-1,-15,0,2,2
CC1CCCC(NC(=O)c2ccc(F)c(S(=O)(=O)N3CCOCC3)c2)C1C (stereo unspecified),7,0,-4,0,1,-8
O=C(Nc1cccc(F)c1)c1ccc(S(=O)(=O)N2CCCCC2)cc1,34,7,2,17*,2,0
COc1ccc(NC(=O)CN(C)C(=O)/C=C/c2cn(-c3ccccc3)nc2-c2ccc(F)cc2)cc1,24,-1,8,10*,-1,1
CC(C)(C)NC(=O)NC(=O)COC(=O)c1cc[n+]([O-])cc1,7,-1,-3,0,2,-6

# Compound activity from PubChem.
